Among the data in the supplement of paper PMC6555819 are PBM binding z-score values, retold here.

Common to all, as to experiment: PBM binding z-score (relative to random genomic background probes); higher = stronger binding; sequences stand for … in GC…GCGATTGACAGCGTAGAATGAAGG
In experiment [1] the test system is FXR:RXRa (NR concentration 270 nM, RXRa partner concentration 90 nM). A digest of the protocol: (§1)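 Probes were double-stranded and carried 34-nt variable regions with direct-repeat seeds, single-nucleotide variants, half-site ablations and random human genomic background sequences, printed on custom Agilent 4×180K protein-binding microarrays. Arrays were incubated 1 h with ligand-free nuclear receptor dimers in PBS pH 7.4, 2% milk, 0.02% Triton X-100, 1 mM DTT, 0.2 mg/mL BSA and 0.4 mg/ml salmon testes DNA. Antibodies against each partner (one per run) detected binding, and scanned fluorescence was regression-normalized. Binding z-scores use the random background probes as reference.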

Experiment [2] relates to LXRa:RXRa (NR concentration 270 nM, RXRa partner concentration 90 nM). Summed up:
as §1

Experiment [3] concerns LXRa homodimer (NR concentration 270 nM). A digest of the protocol: as §1
In experiment [4] the test system is LXRb:RXRa (NR concentration 270 nM, RXRa partner concentration 90 nM). Summed up:
as §1

The subject of experiment [5] is LXRb homodimer (NR concentration 270 nM). A digest of the protocol: as §1
For experiment [6], the system named is PPARa:RXRa (NR concentration 270 nM, RXRa partner concentration 90 nM). Summed up:
as §1

Experiment [7] deals with PPARg:RXRa (NR concentration 180 nM, RXRa partner concentration 90 nM). Summed up: as §1
In experiment [8] the test system is PPARg:RXRa 270nM:90nM, anti-RXR (NR concentration 270 nM, RXRa partner concentration 90 nM). Summed up:
as §1

The subject of experiment [9] is PPARg:RXRa 30nM:10nM, anti-RXR (NR concentration 30 nM, RXRa partner concentration 10 nM). Summed up: as §1
The subject of experiment [10] is PPARg:RXRa 90nM:30nM, anti-RXR (NR concentration 90 nM, RXRa partner concentration 30 nM). Summed up: as §1
In experiment [11] the test system is PPARg:RXRa DBDmut IVT, anti-RXR (DBD mutation: RXRa K156A/R161A, NR concentration 270 nM, RXRa partner concentration 90 nM). A digest of the protocol: as §1
For experiment [12], the system named is PPARg:RXRa IVT, anti-PPARg (NR concentration 270 nM, RXRa partner concentration 90 nM). A digest of the protocol: as §1
Experiment [13] concerns PPARg DBDmut:RXRa IVT, anti-PPARg (DBD mutation: PPARg1 K132A/R137A, NR concentration 270 nM, RXRa partner concentration 90 nM). Summed up:
as §1

The subject of experiment [14] is PPARg DBDmut IVT, anti-PPARg (DBD mutation: PPARg1 K132A/R137A, NR concentration 270 nM). A digest of the protocol: as §1
Experiment [15] has as its system PPARg homodimer (NR concentration 180 nM). Summed up:
as §1

Experiment [16] relates to PXR:RXRa (NR concentration 270 nM, RXRa partner concentration 90 nM). Summed up:
as §1

For experiment [17], the system named is PXR homodimer (NR concentration 270 nM). A digest of the protocol: as §1
For experiment [18], the system named is RARa:RXR (NR concentration 270 nM, RXRa partner concentration 90 nM). A digest of the protocol: as §1
The subject of experiment [19] is RARa homodimer (NR concentration 270 nM). Summed up: as §1
The test system of experiment [20] is RARb:RXRa (NR concentration 270 nM, RXRa partner concentration 90 nM). Summed up: as §1

Consider AGTCAAAGTTCACTCGGTAACGTAAGATTCAGCT, for which the PBM binding z-score was determined as 5.02 in experiment [1]; 5.41 in experiment [2]; 3.18 in experiment [3]; 3.38 in [4]; 1.27 in [5]; 4.24 in experiment [6]. The PBM binding z-score was 5.6 in [7]; 5.93 in experiment [8]; 2.54 in experiment [9]; 4.94 in experiment [10]; 0.841 in experiment [11]; 2.9 in experiment [12]. Besides, the PBM binding z-score is 1.02 in experiment [13]; 1.36 in [14]; 2.4 in experiment [15]; 4.21 in experiment [16]; 2.5 in experiment [17]; 3.1 in [18]. For the same sequence, the PBM binding z-score in experiment [19] was 1; in experiment [20], 4.76.
Consider CCTTACGGGTCACTCCAGGTTATCGCATCGGAGT, for which the PBM binding z-score is 4.86 in [1]; 7.44 in experiment [2]; 2.05 in [3]; 5.17 in experiment [4]; 0.292 in [5]; 4.26 in experiment [6]. Besides, the PBM binding z-score in experiment [7] stood at 3.02; in experiment [8], 3.76; in experiment [9], 0.874; in [10] it was 2.38; in experiment [11], 2.41; in experiment [12], 3.83. For the same sequence, the PBM binding z-score in [13] was -0.0167; in [14], -0.117; in [15], 1.35; in [16], 4.65; in [17] it was 0.118; in experiment [18], 3.01. The figures for the PBM binding z-score in experiment [19] and in experiment [20] were 0.208 and 3.55, respectively.
Regarding CTACCAAGGTGAACAAGGACGTTGATTACTATTC, the PBM binding z-score is 0.78 in experiment [1]; 0.235 in [2]; 0.0356 in experiment [3]; 0.647 in experiment [4]; -0.411 in [5]; 0.963 in [6]. The PBM binding z-score is 0.812 in experiment [7]; 0.636 in experiment [8]; 0.194 in [9]; 0.209 in [10]; 2.52 in experiment [11]; 2.17 in [12]. In addition, the PBM binding z-score in experiment [13] worked out at 0.0703; in experiment [14], 0.657; in [15], 0.761; in experiment [16], 0.356; in experiment [17], 0.295; in [18] it was 0.5. Also, the PBM binding z-score was 0.187 in [19] and 1.55 in [20].
For GGAAAGAGGGCAAAGTTGATAGCATCTGTCGACG, the PBM binding z-score in experiment [1] stood at 2.04; in experiment [2], 1.94; in experiment [3], 0.254; in [4], 1.64; in experiment [5] it was 0.832; in [6], 4.24. The PBM binding z-score in experiment [7] was 6.06; in experiment [8] it was 6.9; in experiment [9], 5.92; in experiment [10], 7.29; in experiment [11], 3.73; in experiment [12], 3.74. The PBM binding z-score in experiment [13] was 1.03; in experiment [14], -0.31; in [15], 1.67; in experiment [16], 1.77; in experiment [17] it was 0.468; in experiment [18], 2.25. Further, the PBM binding z-score in experiment [19] came to 0.527; in experiment [20], 2.77.
ACTTACGGGCCAACGAGGTTATAGCACGCGTATA: the PBM binding z-score is 0.283 in [1]; 0.557 in experiment [2]; -0.119 in experiment [3]; 0.645 in experiment [4]; -0.0337 in [5]; 1.16 in experiment [6]. The PBM binding z-score in [7] is 0.891; in experiment [8], 0.372; in experiment [9], 0.0261; in experiment [10], 0.602; in [11], 0.992; in experiment [12], 0.418. Besides, the PBM binding z-score in experiment [13] came to 0.118; in experiment [14], 0.119; in [15], 0.076; in [16], 1; in [17], 0.334; in experiment [18], 1.16. Besides, the PBM binding z-score in experiment [19] was 0.0529; in experiment [20] it was 1.05.
As to CCTAGCAGGCCAATCTGAGTCACTCAAGGCTTGA, the PBM binding z-score in [1] is -0.524; in experiment [2], -0.573; in experiment [3], -0.759; in [4], -0.644; in experiment [5], -0.64; in [6], -0.513. For the same sequence, the PBM binding z-score is -0.183 in experiment [7]; -0.961 in experiment [8]; -0.966 in experiment [9]; -1.25 in experiment [10]; 1.42 in [11]; 0.0725 in experiment [12]. In addition, the PBM binding z-score in [13] was -1.14; in [14], -1.49; in experiment [15], 0.0523; in [16], -0.832; in [17], -0.519; in [18], -0.853. Further, the PBM binding z-score in experiment [19] is -0.569; in experiment [20], -0.0528.
With TGGCCTAGGTCATTCAGGGGCCAGTATAGAAAGC, the PBM binding z-score in experiment [1] came out at 4.69; in [2], 3.39; in experiment [3] it was 0.183; in experiment [4] it was 2.3; in experiment [5] it was 0.0581; in experiment [6], 3.59. Moreover, the PBM binding z-score in [7] is 2.15; in experiment [8] it was 2.33; in experiment [9], 0.133; in experiment [10] it was 1.5; in experiment [11] it was 1.06; in experiment [12], 2.22. Moreover, the PBM binding z-score was -0.515 in experiment [13]; -0.779 in experiment [14]; 1.82 in experiment [15]; 2.48 in experiment [16]; -0.213 in experiment [17]; 3.77 in experiment [18]. Also, the results for the PBM binding z-score in experiment [19] and in experiment [20] were 0.313 and 3.94, respectively.
